Experiments:
Assay in all cases: PBM binding z-score (relative to random genomic background probes); higher = stronger binding; sequences stand for … in GC…GCGATTGACAGCGTAGAATGAAGG
[1] = tested on: FXR:RXRa (NR concentration 270 nM, RXRa partner concentration 90 nM)
Summary of the method: (§1)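 Regression normalization was applied to scanned fluorescence from custom Agilent 4×180K protein-binding microarrays. Before scanning, arrays were incubated 1 h with ligand-free nuclear receptor dimers, and binding was detected with antibodies against each partner (one per run). Binding z-scores use the random background probes as reference.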

[2] = tested on: LXRa:RXRa (NR concentration 270 nM, RXRa partner concentration 90 nM)
Summary of the method: as §1

[3] = tested on: LXRa homodimer (NR concentration 270 nM)
Summary of the method: as §1

[4] = tested on: LXRb:RXRa (NR concentration 270 nM, RXRa partner concentration 90 nM)
Summary of the method: as §1

[5] = tested on: LXRb homodimer (NR concentration 270 nM)
Summary of the method: as §1

[6] = tested on: PPARa:RXRa (NR concentration 270 nM, RXRa partner concentration 90 nM)
Summary of the method: as §1

[7] = tested on: PPARg:RXRa (NR concentration 180 nM, RXRa partner concentration 90 nM)
Summary of the method: as §1

[8] = tested on: PPARg:RXRa 270nM:90nM, anti-RXR (NR concentration 270 nM, RXRa partner concentration 90 nM)
Summary of the method: as §1

[9] = tested on: PPARg:RXRa 30nM:10nM, anti-RXR (NR concentration 30 nM, RXRa partner concentration 10 nM)
Summary of the method: as §1

[10] = tested on: PPARg:RXRa 90nM:30nM, anti-RXR (NR concentration 90 nM, RXRa partner concentration 30 nM)
Summary of the method: as §1

[11] = tested on: PPARg:RXRa DBDmut IVT, anti-RXR (DBD mutation: RXRa K156A/R161A, NR concentration 270 nM, RXRa partner concentration 90 nM)
Summary of the method: as §1

[12] = tested on: PPARg:RXRa IVT, anti-PPARg (NR concentration 270 nM, RXRa partner concentration 90 nM)
Summary of the method: as §1

[13] = tested on: PPARg DBDmut:RXRa IVT, anti-PPARg (DBD mutation: PPARg1 K132A/R137A, NR concentration 270 nM, RXRa partner concentration 90 nM)
Summary of the method: as §1

[14] = tested on: PPARg DBDmut IVT, anti-PPARg (DBD mutation: PPARg1 K132A/R137A, NR concentration 270 nM)
Summary of the method: as §1

[15] = tested on: PPARg homodimer (NR concentration 180 nM)
Summary of the method: as §1

[16] = tested on: PXR:RXRa (NR concentration 270 nM, RXRa partner concentration 90 nM)
Summary of the method: as §1

[17] = tested on: PXR homodimer (NR concentration 270 nM)
Summary of the method: as §1

[18] = tested on: RARa:RXR (NR concentration 270 nM, RXRa partner concentration 90 nM)
Summary of the method: as §1

[19] = tested on: RARa homodimer (NR concentration 270 nM)
Summary of the method: as §1

[20] = tested on: RARb:RXRa (NR concentration 270 nM, RXRa partner concentration 90 nM)
Summary of the method: as §1

Sequence	PBM binding z-score [1]	PBM binding z-score [2]	PBM binding z-score [3]	PBM binding z-score [4]	PBM binding z-score [5]	PBM binding z-score [6]	PBM binding z-score [7]	PBM binding z-score [8]	PBM binding z-score [9]	PBM binding z-score [10]	PBM binding z-score [11]	PBM binding z-score [12]	PBM binding z-score [13]	PBM binding z-score [14]	PBM binding z-score [15]	PBM binding z-score [16]	PBM binding z-score [17]	PBM binding z-score [18]	PBM binding z-score [19]	PBM binding z-score [20]
GCATATAGGTAATAGAAGGTGAAAGTCCGATTGT	0.555	1.95	0.235	0.582	-0.597	1.78	1.24	1.35	0.321	0.9	3.98	3.21	0.445	0.104	0.675	0.246	0.153	0.961	0.689	0.402
TCTGCTAGGTCGACGATGGTCAGCTAATCTGCTA	-0.0207	0.0577	-1.03	-0.332	-1.02	0.202	-0.26	0.642	1.2	0.698	1.12	0.905	-0.448	-0.108	-1.39	-0.185	-1.16	0.0229	-1.42	1.16
ATATCTAGGTAAGACTCAGTTCAGTGAAGAACGC	0.211	0.372	0.425	0.221	0.484	1.35	1.55	1.27	0.124	0.928	5.77	4.56	2.06	1.25	0.747	0.999	1.25	0.287	1.13	0.401
CCTACTGGGCCATCAGGTCATCGATATCAACGTT	1.37	1.07	0.687	1.38	-0.672	2.79	3.18	3.65	1.59	3.22	4.21	5.09	-0.466	-0.676	1.03	1.5	-0.0162	2.04	-0.0284	2.39
ACTTACGGGTCAACGAGGTTATAGCGCGCGTATA	6.93	5.04	0.711	4.5	0.647	5.73	5.68	5.59	2.17	4.49	3.58	4.21	0.78	1.28	2.15	5.22	3.53	5.29	0.581	4.29
CGAACTAGGTCAGAACAAGACAGTGAAGGATGAT	0.848	0.591	-0.0962	0.588	-0.311	3.32	5.7	4.3	2.01	3.41	7.36	7.43	2.55	1.93	1.19	0.244	0.276	0.614	0.172	2.85
AATAGTTGGTCAGCTGAGGTCACACACAATTCGG	3.52	3.25	3.1	3.57	1.05	3.81	2.21	2.14	0.525	1.25	1.3	2.86	1.06	0.792	3.85	5.58	2.36	4.78	2.44	3.7
TCATATAGGTCAATGCTAGGTGAAAGTCCGATCT	5.19	4.7	1.51	3.52	1.02	5	5.86	6.06	4.7	5.89	6.69	6.83	1.25	2.16	2.7	2.78	0.347	3.7	1.3	4.21
GCTAGCCGGCCATTTGGGTCACTCAATGACGGGC	0.14	-0.0989	-0.475	-0.0153	-0.65	1.12	0.338	0.0131	-0.633	-0.159	0.149	1.18	-0.74	-1.42	-0.135	0.15	-0.217	0.452	-1.3	1.19
TTATATAGGTAAAAGGTGAAAGTCGGTGTGGTAA	2.14	1.87	0.372	2.02	-0.0123	6.3	10.6	9.28	9.36	10.3	7.08	6.76	2.28	1.42	2.84	1.91	0.453	3.15	1.5	1.86
TCGAGTAGGTTAGGGGCATGCAGAATGGCGTCGA	0.354	0.125	-0.474	0.49	-0.161	1.29	0.641	1.68	0.979	1.27	1.92	1.32	-0.639	-1.3	0.568	0.108	-0.44	0.383	-0.355	1.2
CCTGCTAGATCAATGGTCAGCTAAAGCAGCTCGC	-0.932	-0.902	-0.811	-0.945	-0.566	-0.697	-0.182	0.115	-0.8	-0.292	-0.539	-0.867	-1.21	-1.31	-0.942	-0.879	-0.691	-0.744	-0.962	-0.116
CTCGAAAGGTCGGTCGAGGTGAGTATACGGATAA	2.43	1.82	-0.49	1.29	-0.496	2.75	0.678	1.5	0.401	0.892	0.299	1.21	0.0612	-0.418	0.551	3.08	-0.312	2.59	-0.801	3.2
